Data taken from PubChem BioAssay (NCI).
This is part of a sample that, as a whole, favours compounds with a hit. Of some 83,000 tested, about 20% had one in any assay.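 For each line, cells grew in 96-well plates with the test compound present at a single concentration for 48 hours.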 Calls of active or inactive are those of the source. Rule for the calls: active = growth percent below 10; inactive = the rest.

Experiments:
Assay in all cases: NCI-60 one-dose screen, 48 h (100 = growth as untreated, 0 = no growth, -100 = all killed)
Conditions in all cases: 10 µM unless noted
[1] = tested on: NCI-H23 lung
[2] = tested on: NCI-H226 lung
[3] = tested on: NCI-H322M lung
[4] = tested on: HOP-62 NSCLC
[5] = tested on: NCI-H460 lung
[6] = tested on: HOP-92 NSCLC
[7] = tested on: NCI-H522 lung
[8] = tested on: A549/ATCC NSCLC
[9] = tested on: 786-0 renal
[10] = tested on: COLO 205 colon

Measured: growth

O=C(c1ccccc1)c1c(/C=C/c2ccc(Cl)cc2)nc2ccccc2c1/C=C/c1cccs1
inactive: [1] 102% | [2] 92.4% | [3] 89.4% | [4] 106% | [5] 107% | [6] 87.3% | [7] 88.6% | [8] 92.9% | [9] 94.9% | [10] 103%

O=C(NCCNc1cc(-c2cn(-c3ccccc3)nc2-c2cccc(O)c2)ccn1)Nc1ccccc1
inactive: [1] 69.4% | [2] 70.6% | [3] 95.3% | [4] 63.7% | [5] 86.2% | [6] 54.5% | [7] 70.8% | [8] 52.5% | [9] 71.4% | [10] 81.2%

CN(c1ccccc1)c1ccc2c(c1)OCCC21CC1Nc1cnccc1C(=O)O (stereo not given)
inactive: [1] 95.4% | [2] 63.9% | [3] 87.5% | [4] 63.2% | [5] 45.7% | [6] 101% | [7] 63.7% | [8] 83.4% | [9] 72.9% | [10] 68.6%

C=C(C)[C@@H]1CC=C2c3sc(-c4ccc(C)cc4)nc3C[C@@H](C)[C@]2(C)C1
inactive: [1] 112% | [2] 101% | [3] 101% | [4] 102% | [5] 114% | [6] 103% | [7] 95.7% | [8] 95.3% | [9] 109% | [10] 108%

O=C(NCCCNc1cc(-c2cn(-c3ccccc3)nc2-c2cccc(O)c2)ccn1)c1cccc(O)c1
inactive: [1] 67.3% | [2] 86.6% | [3] 111% | [4] 85.3% | [5] 69.6% | [6] 57.2% | [7] 53% | [8] 53.4% | [9] 63.8% | [10] 80.2%

COC(=O)[C@H](CSC)N(C)C(=O)[C@@H]1CSSC[C@@H](NC(=O)c2nc3ccccc3cc2O)C(=O)NCC(=O)N1C
inactive: [1] 84.9% | [2] 87.5% | [3] 100% | [4] 82.2% | [5] 59.1% | [6] 132% | [7] 45.9% | [8] 59.4% | [9] 111% | [10] 16%

c1csc(-c2c3ccc(=[N+]4CCCCC4)cc-3oc3cc(N4CCCCC4)ccc23)c1
active: [1] -71.3% | [2] -81.7% | [3] -78.5% | [4] -60.6% | [5] -57.3% | [6] -64.7% | [7] -70% | [8] -56.2% | [9] -92.5% | [10] -61.5%

COc1cccc(-c2nc3sccn3c2-c2ccnc(NCCNS(=O)(=O)c3cccc(Cl)c3)c2)c1
inactive: [1] 53.5% | [2] 40.7% | [3] 80.8% | [4] 70.9% | [5] 45.4% | [6] 37.2% | [7] 56.7% | [8] 45.4% | [9] 63.6% | [10] 34.8%

O=c1c2c3c(sc2n2c(-c4cc(-c5ccccc5)nn4-c4ccccc4)nnc2n1Cc1ccccc1)CCCC3
inactive: [1] 105% | [2] 99% | [3] 112% | [4] 95% | [5] 106% | [6] 53.2% | [7] 45.9% | [8] 101% | [9] 95.9% | [10] 86%

COc1ccc(C2C(c3nn[nH]n3)=C(N)Oc3c2ccc2ccccc32)cc1 (stereo not given)
inactive: [1] 69.1% | [2] 82.4% | [3] 85.1% | [4] 70.3% | [5] 53.7% | [6] 77.1% | [7] 23.9% | [8] 72.5% | [9] 79.2% | [10] 92.5%

N=c1sc(Cc2ccc(Cl)cc2)cn1CC(=O)c1ccc(F)cc1
inactive: [1] 82.4% | [2] 83% | [3] 76.4% | [4] 102% | [5] 33.7% | [6] 109% | [7] 63.5% | [8] 66.7% | [9] 86.5% | [10] 145%

COc1ccc(NC(=O)CSc2nnc(-c3cc(-c4ccccc4)nc4ccccc34)n2-c2ccccc2)cc1
inactive: [1] 92.1% | [2] 89.3% | [3] 94.6% | [4] 101% | [5] 102% | [6] 87.3% | [7] 80.1% | [8] 92.4% | [9] 97.3% | [10] 116%

COc1ccc(-c2nc3c(N)c(CO)c(C)nc3o2)cc1
inactive: [1] 86.6% | [2] 41.2% | [3] 92.5% | [4] 90.3% | [5] 108% | [6] 116% | [7] 91.6% | [8] 92.4% | [9] 95.5% | [10] 109%

CC(C)CCC[C@@H](C)[C@H]1CC[C@H]2[C@@H](Nc3ccc(O)cc3)CCC[C@]12C
active: [7] -42.6%
inactive: [1] 84.2% | [2] 105% | [3] 105% | [4] 108% | [5] 104% | [6] 136% | [8] 95.5% | [9] 109% | [10] 95.5%

CC1=C([Se]CC(OC(=O)CC[Se]c2ccccc2)C(=O)NCCCCCC(=O)OCc2ccccc2)C(=O)c2ccccc2C1=O (stereo not given)
inactive: [1] 10% | [2] 46% | [5] 21.6% | [7] 52.7% | [8] 11.9% | [9] 58.2% | [10] 105%
active: [3] 2.53% | [4] -15.1% | [6] -5.98%

COC(=O)CCC1=C(C)C2=NC1=CC1=NC(=CC3=NC(=Cc4[nH]c(/c(=C(/C)O)c4C)=C2)C(C(C)=O)=C3C)C(C)=C1CCC(=O)OC
inactive: [1] 99.8% | [2] 83.9% | [3] 102% | [4] 98.8% | [5] 103% | [6] 88.2% | [7] 98.8% | [8] 88.6% | [9] 105% | [10] 111%

CCCCC1CCCCN1C(=O)OCC (stereo not given)
inactive: [1] 102% | [2] 121% | [3] 101% | [4] 103% | [5] 107% | [6] 88.5% | [7] 94.1% | [8] 95.1% | [9] 93% | [10] 102%

CC(C)(C)OC(=O)Nc1ccc2c(c1)C(NC(=O)Nc1cccc(C#N)c1)CC(C)(C)O2 (stereo not given)
inactive: [1] 41% | [2] 48.4% | [3] 73.6% | [4] 45.8% | [5] 25.9% | [6] 39.1% | [7] 33.7% | [8] 40% | [9] 50.8% | [10] 53.7%

C#Cc1cccc(NC(=O)c2ccc(NC(=O)CCl)cc2)c1
active: [1] -55.2% [8.25 µM] | [2] 8.52% [8.25 µM] | [5] -24.6% [8.25 µM] | [6] -57.6% [8.25 µM] | [7] -51.6% [8.25 µM] | [9] -50.8% [8.25 µM] | [10] -66.9% [8.25 µM]
inactive: [3] 86.6% [8.25 µM] | [4] 10.7% [8.25 µM] | [8] 59.1% [8.25 µM]

CCCCn1c(=O)c2c(nc(NCCc3ccc(O)c(O)c3)n2CCC)n(CCCC)c1=O
active: [7] -0.778%
inactive: [1] 87.1% | [2] 87.7% | [3] 94.2% | [4] 96.8% | [5] 92.9% | [6] 69.8% | [8] 76.9% | [9] 81.3% | [10] 70.3%

Cc1ccc2nc(NC(=O)CSc3nc(Nc4ccc([N+](=O)[O-])cc4)c(C#N)c(-c4ccccc4)n3)sc2c1
inactive: [1] 99.6% | [2] 98.7% | [3] 92.6% | [4] 95.6% | [5] 98.7% | [6] 90.9% | [7] 87.3% | [8] 93.8% | [9] 101% | [10] 108%

Oc1ccc(CN2CCC(N3CCOCC3)CC2)c2cccnc12
active: [6] -16% | [7] -14.9%
inactive: [1] 15.2% | [2] 64.6% | [3] 57% | [4] 17.2% | [5] 10.8% | [8] 14.1% | [9] 35.1% | [10] 104%

CC1(C)CC(=O)CC2(C1)N=C(N)Nc1nc3ccccc3n12 (stereo not given)
inactive: [1] 101% | [2] 95.6% | [3] 117% | [4] 119% | [5] 111% | [6] 87.3% | [7] 69.6% | [8] 97.9% | [9] 107% | [10] 102%

N#C/C(=C\c1ccc2c(c1)OCO2)n1nnc2cc(F)c(F)cc21
inactive: [1] 67.5% | [2] 69.5% | [3] 86.2% | [4] 69.4% | [5] 77.5% | [6] 46.5% | [7] 18.3% | [8] 79% | [9] 89.2% | [10] 87.4%

Cc1c2c(c(C)c3c1oc1cc(O)ccc13)C(=O)N(CCN1CCCCC1)C2=O
inactive: [1] 94.6% | [2] 88.5% | [3] 85.9% | [4] 80% | [5] 38.7% | [6] 92.4% | [7] 94.1% | [8] 81.2% | [9] 71.7% | [10] 85.8%

O=C(CSc1nnc(-c2ccc(NC(=O)c3cccnc3)cc2)o1)Nc1cccc(Br)c1
inactive: [1] 92.8% | [2] 97.7% | [3] 97.2% | [4] 99.2% | [5] 103% | [6] 88.7% | [7] 41.4% | [8] 95.1% | [9] 94.2% | [10] 88.4%
